In all, about 360,000 compounds went through this assay and about 11,000 (3.1%) were called active. Roughly 4% stayed inconclusive and do not appear here. The call rests on the fitted dose curve; in most records, active means well fitted inhibition curve with a large enough effect; inconclusive means small, poorly fitted or top-dose-only effect; inactive means no such curve, though single readings can be large or run the other way. For the sample, actives were picked, then their nearest neighbours and some compounds at random.
Biological target: Schistosoma mansoni thioredoxin glutathione reductase (TGR) (UniProt Q962Y6)
Test: qHTS Assay for the Inhibitors of Schistosoma Mansoni Peroxiredoxins; further: nearly all actives have a fitted effect of over 60% in size
Details: purified TGR, DTNB reduction, TNB absorbance 405 nm; series mostly up to 114 µM; activity change, negative = inhibition: at the top concentration
Source text: Schistosomiasis is a major neglected tropical disease that currently affects over 200 million. It is caused by different species of flatworms, such as Schistosoma mansoni. Over the last century, drugs to treat the disease have evolved from potassium antimonyl tartrate, artemisinin, oxamniquine, to praziquantel, with praziquantel remaining the universally-used single drug of choice over the past three decades. However, transmission rates have changed little with praziquantel, and there is evidence for the development of drug resistant parasites. Because there is currently no suitable alternative therapy available, there is an urgent need to identify new targets and drugs for schistosomiasis treatment. Thioredoxin glutathione reductase (TGR), one uniquely positioned S. mansoni enzyme, has been identified as a major component of the worms' distinct and compressed antioxidant "firewall". TGR is a multifunctional enzyme that catalyzes the interconversion between reduced and oxidized forms of both glutathione (GSH) and thioredoxins, thus making it an attractive new antiparasitic target. Recently, a quantitative high-throughput screen of the NIH Molecular Libraries Small Molecule Repository (MLSMR, ~71K at the time of the screen in 2007) was performed using an assay that targeted both TGR and peroxiredoxin2 (Prx2, an H2O2-reducing enzymatic component of the S. mansoni redox "firewall") by following the decrease of NADPH fluorescence. […] Additional mechanistic link between exogenous NO donation and parasitic injury for the oxadiazole-2-oxide class of compounds was also expanded and better defined. Although the screen addressed both TGR and Prx2, the assay required post-screen target deconvolution for further characterization of the actives. In addition, the fluorescence assay was also subject to fluorescence interference from compound library members. We have developed a 1536-well-based kinetic HTS assay to address TGR alone. The assay followed the reduction of 5, 5'-dithiobis (2-nitrobenzoic acid) (DTNB) (Ellman's reagent) by NADPH and measured the increase in absorbance at 412 nm of the reaction product, TNB. […] This assay format can be used to screen the current MLSMR collection (with >300K compounds available) to find novel TGR inhibitors. Furoxan is a good choice to serve as a positive control in the primary HTS assay.
Three microliters of reagents (100 uM NADPH and 20 nM TGR or 100 uM NADPH as no-enzyme control) were dispensed into 1,536-well black clear-bottomed plates. Compounds (23 nL) were transferred via Kalypsys pin tool equipped with 1536-pin array (10 nL slotted pins, V&P Scientific, San Diego, CA). The plates were then be incubated for 15 min at room temperature, and 1 uL aliquot of 500 uM NADPH were added, immediately followed by a 1 uL aliquot of 15 mM DTNB to start the reaction. The plate was transferred to a ViewLux high-throughput CCD imager (Perkin-Elmer, Wellesley, MA) where kinetic measurements of the TNB absorbance were acquired using a 405 excitation filter. Throughout the screen, reagent bottles and all liquid lines were made light-tight to minimize reagent degradation. All screening operations were performed on a fully integrated robotic system (Kalypsys, San Diego, CA) containing one RX-130 and two RX-90 anthropomorphic robotic arms (Staubli, Duncan, SC). Library plates were screened starting from the lowest and proceeding to the highest concentration, and a "double-dipping" step of the highest concentration was required to access higher concentrations of compounds. Vehicle-only plates, with DMSO being pin-transferred to the entire column 5-48 compound area, were inserted uniformly at the beginning and the end of each library in order to monitor for and record any shifts in the background, which can be affected by reagent dispensers or loss in enzyme activity overtime. […]
On the % scale 0 is the no-effect control and ±100 the full control effect; potency means the concentration at half of the fitted maximal effect.

Structure (SMILES) | activity change, negative = inhibition | Potency
O=C(NC1CCCC1)c1cc(-c2ccccc2)on1 | 3.07% (inactive) | 
Cc1c(NC(=S)NCc2ccc(F)cc2)cccc1[N+](=O)[O-] | -22.1% (inactive) | 
Cc1ccc(NC(=O)Nc2ccc3oc(C)nc3c2)cc1 | -5.55% (inactive) | 
CCN(CC(=O)Nc1cccc(S(=O)(=O)N2CCCCC2)c1)Cc1ccccc1 | 8.89% (inactive) | 
CC1CCN(c2nc3ccc(C(=O)N4CCN(c5ccccc5)CC4)cc3s2)CC1 | 2.12% (inactive) | 
COc1ccc([N+](=O)[O-])cc1NC(=O)COC(=O)/C=C/c1ccco1 | -20.8% (inactive) | 
CS/C(=C\[N+](=O)[O-])Nc1ccc(C)cc1 |  | 0.316 µM (active)
Cc1ccccc1NC(=O)Cn1c(=O)n(CCCCC(=O)NCc2ccccc2Cl)c(=O)c2ccccc21 | 14.5% (inactive) | 
CCC(=O)Nc1ccccc1-c1nc2ccccc2n(CC(=O)Nc2ccc(C)c(C)c2)c1=O | 4.89% (inactive) | 
Fc1ccc(CN2CCc3nc(Nc4ccccc4)ncc3C2)cc1F | -3.33% (inactive) | 
CCOc1ccc(OCC)c(Nc2nc3ccccc3n3nnnc23)c1 | 1.06% (inactive) | 
CCC1(C)Cc2c(sc3[nH]c(=S)n(Cc4ccccc4)c(=O)c23)CO1 (stereo not drawn) | -10.7% (inactive) | 
Clc1ccc(CSc2nnc3c(n2)[nH]c2ccccc23)cc1 | 10.3% (inactive) | 
Cc1ccc(Nc2c(-c3ccc(N(C)C)cc3)nc3nc[nH]n23)cc1 | -3.83% (inactive) | 
COc1cc(C2C(C(=O)c3ccco3)=C(O)C(=O)N2c2cc(C)on2)ccc1OCc1ccccc1 (stereo not drawn) | -13.7% (inactive) | 
CC(C)c1cc(CN2CCOCC2)cc(C(C)C)c1O |  | 3.98 µM (active)
Cc1cc(C)c([N+](=O)[O-])cc1-c1ccc(/C=N/NC(=O)c2nonc2N)o1 | -22.4% (inactive) | 
Cc1oc(-c2ccccc2F)nc1CN1CCC(C(=O)NCCc2ccc(Cl)cc2)CC1 | -0.147% (inactive) | 
COc1cc2c(cc1OC)CC1(CCCCC1)N=C2 | 2.45% (inactive) | 
CC1Cc2cc(S(=O)(=O)CCC(=O)NCc3ccc(Cl)cc3)ccc2N1C(=O)C1CC1 (stereo not drawn) | 2.16% (inactive) | 
CN1CCN(C2(CNC(=O)COc3ccc(C(C)(C)C)cc3)CCCCC2)CC1 | -2.57% (inactive) | 
CCOc1ccc(C2C(C(=O)Nc3ccc(Cl)cc3)=C(C)Nc3nc(C(F)(F)F)nn32)cc1 (stereo not drawn) | -2.26% (inactive) | 
O=C(CCS(=O)(=O)c1ccccc1)Nc1nc2c(s1)CCCC2 |  | 50.1 µM (active)
COc1cc(OC)c(C2C=C(C(=O)O)Nc3ncnn32)cc1OC (stereo not drawn) | -1.91% (inactive) | 
Cc1cc(Cl)ccc1N1C(=O)CC(SCCC(=O)O)C1=O (stereo not drawn) |  | 39.8 µM (active)
COCCCN1C(=O)C(=O)/C(=C(/O)c2ccc(S(=O)(=O)N3CCOCC3)cc2)C1c1ccc(F)cc1 (stereo not drawn) | 5.3% (inactive) | 
Cc1ccc(N2C(=O)CC(Sc3ncn[nH]3)C2=O)cc1 (stereo not drawn) |  | 0.447 µM (active)
COC(=O)c1ccc(NC(=O)CSc2n[nH]c(-c3ccccc3)n2)cc1 | 6.33% (inactive) | 
